Reference: PubChem BioAssay
For some of these results: Potency and affinity values are given separately. Active and inactive are the calls of the source.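 The calls were made as follows, unless noted: active = calcium signal ratio cut to more than 3 SD under the fully stimulated control mean yet still positive, in both repeats and the primary screen; inactive = the rest.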

Key:
[1] = test system: TRPC4 beta (transient receptor potential cation channel C4), mouse; test: TRPC4 cation channel opening, retest – cell-based, Fluo4 calcium, HEK293 TRPC4beta/mu-opioid, duplicates, 10 µM, confirmation (AID 2426;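 active = fluorescence ratio normalized to control raised more than 50% in primary screen plus both repeat runs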); conditions: Fluo4 calcium fluorescence, at 10 µM; stronger effect = higher value
[2] = test system: transient receptor potential cation channel C4 beta (TRPC4), mouse; test: TRPC4 cation channel opening, second retest – cell-based, second round, Fluo4, HEK293 TRPC4beta/mu-opioid, 1 µM, confirmation (AID 2461;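 active = primary screen active and over 50% activation in each of two duplicate runs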); conditions: Fluo4 calcium fluorescence, at 1 µM; stronger effect = higher value
[3] = test system: TRPC4 (transient receptor potential cation channel C4 beta), mouse; test: potentiation of DAMGO EC20 TRPC4 response – cell-based, second round, Fluo-4, HEK293 TRPC4beta/mu-opioid, 1 µM, confirmation (AID 2554;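 active = primary screen hit whose fluorescence ratio, in both repeats, exceeds the weak agonist control mean by 3 SD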); conditions: DAMGO EC20, Fluo-4 calcium flux, at 1 µM; stronger effect = higher value
[4] = test system: TRPC4 beta (transient receptor potential cation channel C4), mouse; test: potentiation of DAMGO EC20 TRPC4 response – cell-based, Fluo-4, HEK293 TRPC4beta/mu-opioid, confirmation (AID 2555;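 active = primary screen hit whose calcium fluorescence ratio, in both repeats, exceeds the weak agonist control mean by 3 SD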); conditions: DAMGO EC20, Fluo-4 calcium flux, at 10 µM; stronger effect = higher value
[5] = target: Short transient receptor potential channel 4 (Mus musculus) (UniProt Q9QUQ5); test: blockers of DAMGO-evoked TRPC4 calcium flux – cell-based, Fluo4, HEK293 TRPC4beta/mu-opioid, confirmation (AID 2636;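 active = calcium signal cut by more than 3 SD below the full-agonist control yet still positive, in both repeats and the earlier primary screen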); conditions: at 10 µM; stronger effect = higher value
[6] = target: Short transient receptor potential channel 4 (Mus musculus) (UniProt Q9QUQ5); test: blockers of DAMGO-evoked TRPC4 calcium flux – cell-based, second round, Fluo4, HEK293 TRPC4beta/mu-opioid, 1 µM, confirmation (AID 2637); conditions: at 1 µM; stronger effect = higher value
[7] = target: Short transient receptor potential channel 4 (Mus musculus) (UniProt Q9QUQ5); test: calcium entry via TRPC4 opening agents – cell-based, HEK293 TRPC4/mu-opioid, Fluo-4 calcium, dose response (AID 434937;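 active = primary screen activator hit with a dose response curve and TRPC4 channel activation at any tested dose; inactive = no activation, no dose response, or not a primary hit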)
[8] = target: Short transient receptor potential channel 4 (Mus musculus) (UniProt Q9QUQ5); test: potentiation of DAMGO-evoked TRPC4 calcium signal – cell-based, HEK293 TRPC4/mu-opioid, Fluo-4 calcium, EC20 DAMGO, dose response (AID 434941;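 active = earlier screen potentiator hit that boosts the TRPC4 ion channel at some dose, with a dose response; inactive = no potentiation, no dose response, or not a prior hit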;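 also: calcium entry triggered by an EC20 dose of DAMGO at the co-expressed mu-opioid receptor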)
[9] = target: Short transient receptor potential channel 4 (Mus musculus) (UniProt Q9QUQ5); test: block of DAMGO-driven TRPC4 calcium entry – cell-based, HEK293 TRPC4/mu-opioid, Fluo-4 calcium, dose response (AID 434942;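 active = primary screen inhibitor hit that blocks the TRPC4 channel at some tested dose, yielding a dose curve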)
[10] = target: Short transient receptor potential channel 6 (Mus musculus) (UniProt Q61143); test: TRPC6 blockade by TRPC4 inhibitor hits – cell-based, HEK293, membrane potential dye, duplicate, selectivity assay for TRPC4 inhibitor project, confirmation (AID 434948;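 active = active in primary screen and both duplicates, each dropping signal beyond three positive-control SD with fluorescence still positive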); conditions: HEK293 TRPC6, membrane potential dye fluorescence, at 10 µM, stimulated with maximal-effect acetylcholine; stronger effect = higher value
[11] = target: Short transient receptor potential channel 6 (Mus musculus) (UniProt Q61143); test: TRPC6 opening by TRPC4 activator hits – cell-based, HEK293, membrane potential dye, duplicate, selectivity assay for TRPC4 activator project, confirmation (AID 434950;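 active = membrane potential signal rise above negative control mean plus 3 SD in both duplicates, also active in the earlier TRPC4 screen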); conditions: HEK293 TRPC6, membrane potential fluorescence, at 10 µM; activation: stronger effect = higher value; outcome: activation
[12] = target: Short transient receptor potential channel 6 (Mus musculus) (UniProt Q61143); test: positive modulators of mouse TRPC6 channel – HEK293 cells, membrane potential dye, duplicate, selectivity assay for TRPC4 potentiator project, confirmation (AID 434952;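 active = compound raising the membrane signal above positive-control mean plus 3 SD in both repeats, and a primary screen hit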); conditions: HEK293 TRPC6, membrane potential dye fluorescence, at 10 µM, maximal acetylcholine added after compound; stronger effect = higher value
[13] = target: Short transient receptor potential channel 4 (Mus musculus) (UniProt Q9QUQ5); test: calcium flux activators in TRPC4/5HT1a cells, counter-screen for TRPC4 activator project, cell-based, second counter screen, HEK293 TRPC4/5HT1a, Fluo-4 (AID 434977;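 active = calcium signal rise above buffer-control mean plus 5 SD in both duplicates, and also a hit in the primary screen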); conditions: Fluo-4 calcium flux, at 10 µM; stronger effect = higher value
[14] = serotonin-gated TRPC4 signal block – cell-based, second counter screen, HEK293 TRPC4/5HT1a, Fluo-4, counter-screen for TRPC4 inhibitor project, confirmation (AID 434978;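 active = primary screen active whose calcium signal fell more than 3 SD beyond the full-serotonin control mean in both duplicate plates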;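 also: serotonin given first at submaximal then at maximal dose after compound preincubation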); conditions: Fluo-4 calcium flux, at 10 µM, serotonin added to trigger calcium flux; stronger effect = higher value
[15] = test system: TRPC4 (mouse), co-expressed with 5HT1a in HEK293; test: enhancement of serotonin-evoked TRPC4 response – cell-based, second counter screen, HEK293 TRPC4/5HT1a, Fluo-4, counter-screen for TRPC4 potentiator project, confirmation (AID 434979;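 active = signal rise over 3 SD above mean of control wells given weak agonist, in both repeats and first screen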); conditions: Fluo-4 calcium flux, at 10 µM, serotonin added at its EC20 dose; stronger effect = higher value
[16] = nonspecific calcium rise without TRPC4 – cell-based, HEK293 mu-opioid receptor line, counter-screen for TRPC4 activator project, confirmation (AID 449723;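 active = hit in primary screen, with calcium signal over 5 SD above buffer well mean in both duplicates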;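 also: counter screen cells carry the mu-opioid receptor alone and lack TRPC4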); conditions: HEK293 mu-opioid cells, Fluo-4 calcium fluorescence, at 10 µM; stronger effect = higher value
[17] = nonspecific potentiation of DAMGO calcium response – cell-based, HEK293 mu-opioid receptor line, counter-screen for TRPC4 allosteric potentiator project, confirmation (AID 449724;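 active = calcium signal rise more than 3 SD above the low-dose agonist control mean, in both duplicate plates and the primary screen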); conditions: HEK293 mu-opioid receptor cells, Fluo-4 calcium flux, at 10 µM, compound added before EC20 DAMGO stimulus; stronger effect = higher value

Measured: potentiation

Chain of Short transient receptor potential channel 6 (Mus musculus) (Q61143 whole entry, looked up): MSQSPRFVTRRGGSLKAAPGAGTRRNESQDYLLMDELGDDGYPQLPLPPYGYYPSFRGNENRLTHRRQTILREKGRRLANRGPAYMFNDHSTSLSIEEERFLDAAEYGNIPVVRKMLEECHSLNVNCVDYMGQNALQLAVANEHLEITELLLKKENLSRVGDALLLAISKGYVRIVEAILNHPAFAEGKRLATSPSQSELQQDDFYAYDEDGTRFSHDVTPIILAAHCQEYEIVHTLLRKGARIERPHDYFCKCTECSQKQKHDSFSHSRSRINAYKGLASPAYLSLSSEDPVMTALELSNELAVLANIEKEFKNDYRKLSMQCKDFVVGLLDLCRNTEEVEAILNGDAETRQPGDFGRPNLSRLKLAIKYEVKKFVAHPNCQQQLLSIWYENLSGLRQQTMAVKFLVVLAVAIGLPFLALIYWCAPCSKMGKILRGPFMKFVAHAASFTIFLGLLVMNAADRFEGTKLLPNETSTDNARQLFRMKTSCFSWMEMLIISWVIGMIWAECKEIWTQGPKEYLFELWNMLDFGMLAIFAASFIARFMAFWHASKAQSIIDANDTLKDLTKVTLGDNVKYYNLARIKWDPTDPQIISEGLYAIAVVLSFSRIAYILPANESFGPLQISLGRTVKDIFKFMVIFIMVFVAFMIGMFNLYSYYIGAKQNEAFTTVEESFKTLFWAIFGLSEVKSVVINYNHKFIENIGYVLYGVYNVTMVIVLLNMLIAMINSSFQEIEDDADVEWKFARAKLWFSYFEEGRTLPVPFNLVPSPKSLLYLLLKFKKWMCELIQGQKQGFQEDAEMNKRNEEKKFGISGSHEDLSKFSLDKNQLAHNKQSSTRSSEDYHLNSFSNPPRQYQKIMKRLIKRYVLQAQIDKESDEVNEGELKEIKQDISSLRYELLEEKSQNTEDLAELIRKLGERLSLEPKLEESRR
Chain of Short transient receptor potential channel 4 (Mus musculus) (Q9QUQ5 whole entry, looked up): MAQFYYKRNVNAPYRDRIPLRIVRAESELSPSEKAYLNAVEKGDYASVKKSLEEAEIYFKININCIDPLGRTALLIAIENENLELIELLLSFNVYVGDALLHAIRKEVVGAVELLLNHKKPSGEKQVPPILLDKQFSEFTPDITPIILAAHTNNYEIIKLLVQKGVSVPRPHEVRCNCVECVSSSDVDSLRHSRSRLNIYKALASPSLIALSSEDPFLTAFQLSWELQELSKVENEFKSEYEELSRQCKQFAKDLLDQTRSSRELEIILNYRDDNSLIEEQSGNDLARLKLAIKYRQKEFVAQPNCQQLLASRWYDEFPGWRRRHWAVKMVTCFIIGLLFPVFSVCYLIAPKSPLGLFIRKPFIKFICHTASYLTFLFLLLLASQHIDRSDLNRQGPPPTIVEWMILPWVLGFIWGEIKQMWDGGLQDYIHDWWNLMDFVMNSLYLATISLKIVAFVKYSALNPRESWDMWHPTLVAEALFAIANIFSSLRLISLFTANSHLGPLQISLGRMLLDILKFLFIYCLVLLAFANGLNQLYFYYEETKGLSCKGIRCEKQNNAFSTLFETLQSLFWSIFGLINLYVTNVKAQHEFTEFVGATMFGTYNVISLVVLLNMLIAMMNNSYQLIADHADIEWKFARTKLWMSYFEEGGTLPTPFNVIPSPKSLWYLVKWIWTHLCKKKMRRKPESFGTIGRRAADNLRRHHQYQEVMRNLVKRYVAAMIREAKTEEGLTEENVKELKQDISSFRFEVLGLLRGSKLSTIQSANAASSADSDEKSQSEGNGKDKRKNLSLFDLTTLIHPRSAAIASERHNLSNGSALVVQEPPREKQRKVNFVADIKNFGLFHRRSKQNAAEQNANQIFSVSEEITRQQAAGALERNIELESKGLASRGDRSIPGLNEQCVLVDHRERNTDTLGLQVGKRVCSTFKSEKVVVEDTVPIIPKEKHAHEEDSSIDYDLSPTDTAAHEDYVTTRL

C(#Cc1ccccc1)C[N+]1(CC#Cc2cccc3ccccc23)CCCC1
inactive: [1] | [2] | [3] | [4] | [5] | [6] | [7] | [8] | [9] | [10] | [11] | [12] | [13] | [14] | [15] | [16] | [17]

CC(C)CCn1c(Sc2nc3ccccc3o2)nc2c1c(=O)[nH]c(=O)n2C
inactive: [1] | [2] | [3] | [5] | [6] | [7] | [8] | [9] | [10] | [11] | [12] | [13] | [14] | [16] | [17]
active: [4] 13% | [15] 45%

Cc1cccc(Cn2c(=O)c3c(nc4n3CCCN4Cc3ccccc3)n(C)c2=O)c1
inactive: [1] | [2] | [5] | [6] | [7] | [8] | [9] | [10] | [11] | [12] | [13] | [14] | [16] | [17]
active: [3] 14% | [4] 120% | [15] 75.2%

CCn1cc(CN2CCC(n3nccc3NC(=O)CCOc3ccccc3)CC2)c(C)n1
inactive: [1] | [2] | [3] | [4] | [5] | [6] | [7] | [8] | [9] | [10] | [11] | [12] | [13] | [14] | [15] | [16] | [17]

CCOC(=O)C1=C(CNCCc2ccc(Cl)cc2)NC(=O)NC1c1cccc([N+](=O)[O-])c1 (stereo not drawn)
inactive: [1] | [2] | [3] | [4] | [5] | [6] | [7] | [8] | [9] | [10] | [11] | [12] | [13] | [14] | [15] | [16] | [17]

O=[N+]([O-])c1cc(Cc2ccccc2)cc(C=Nc2ccc(N3CCOCC3)cc2)c1O
inactive: [1] | [2] | [3] | [4] | [5] | [6] | [7] | [8] | [9] | [10] | [11] | [12] | [13] | [14] | [15] | [16] | [17]

CCCn1c(SCC(=O)N2c3ccccc3Sc3ccccc32)nc2c1c(=O)n(C)c(=O)n2C
active: [4] 18% | [15] 45.1%
inactive: [1] | [2] | [3] | [5] | [6] | [7] | [8] | [9] | [10] | [11] | [12] | [13] | [14] | [16] | [17]

CC(Oc1ccc(Cl)cc1Cl)C(=O)N(C)c1ccccc1 (stereo not drawn)
inactive: [1] | [2] | [3] | [4] | [5] | [6] | [7] | [8] | [9] | [10] | [11] | [12] | [13] | [14] | [15] | [16] | [17]

C#CC[N+]1(CC#Cc2cccc3ccccc23)CCOCC1
active: [4] 22% | [15] 26.3%
inactive: [1] | [2] | [3] | [5] | [6] | [7] | [8] | [9] | [10] | [11] | [12] | [13] | [14] | [16] | [17]

CN(CCNC(=O)c1ccc(/C=N/O)nc1)Cc1ccccc1
inactive: [1] | [2] | [5] | [6] | [7] | [8] | [9] | [10] | [11] | [12] | [13] | [14] | [16] | [17]
active: [3] 18% | [4] 8% | [15] 19.6%

NC(=O)c1ccc(Oc2ccc3c(c2)CCC3)c([N+](=O)[O-])c1
inactive: [1] | [2] | [3] | [5] | [6] | [7] | [8] | [9] | [10] | [11] | [12] | [13] | [14] | [16] | [17]
active: [4] 42% | [15] 84.5%

COc1ccc(CN2CCN(c3nc4ccccc4s3)CC2)cc1
inactive: [1] | [2] | [3] | [4] | [5] | [6] | [7] | [8] | [9] | [10] | [11] | [12] | [13] | [14] | [16] | [17]
active: [15] 12.4%

Cc1ccc(-c2cc(C(=O)NCCCN3CCCC3)c3ccccc3n2)cc1C
active: [15] 17.7%
inactive: [1] | [2] | [3] | [4] | [5] | [6] | [7] | [8] | [9] | [10] | [11] | [12] | [13] | [14] | [16] | [17]

CC1CCN(CCc2nc3cc(NS(=O)(=O)c4ccc(F)cc4)ccc3n2C)CC1
active: [15] 7.72%
inactive: [1] | [2] | [3] | [4] | [5] | [6] | [7] | [8] | [9] | [10] | [11] | [12] | [13] | [14] | [16] | [17]
